Test results published in PubChem BioAssay (EPA / NIEHS).
Where “and” joins values, the source holds several entries; their conditions need not be identical. Equal values may be shown once. A structure can be active in one record and inactive in another. Calls of active or inactive are those of the source. The calls were made as follows: active = hit-call score of the fitted dose curve at least 0.9, where 1 is the maximum; inactive = score below 0.9.

Experiments:
[1] = APR_HepG2_P-H2AX_72hr: Apredica 72-hour HepG2 Assay for H2AX Phosphorylation (AID 2282916); details: imaging, actives raise or lower the signal;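 also: phospho-histone H2A.x immunostain intensity per cell marking DNA damage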
Outline: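 Human hepatoma HepG2 cells are dosed across ten concentrations (0.39 to 200 uM, 0.5% v/v DMSO) and incubated 72 hr. Phospho-histone H2A.x is then detected by antibody staining alongside c-Jun and Hoechst, and quantified by automated fluorescence imaging.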

[2] = APR_HepG2_MitoMembPot_72hr: Apredica 72-hour HepG2 Assay for Mitochondrial Membrane Potential (AID 2282917); details: imaging, actives raise or lower the signal
Outline: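 HepG2 cells dosed 72 hr with compound at 0.39–200 uM in duplicate, 0.5% v/v DMSO final. Mitochondria stained with 250 nM MitoTracker Red CMXRos for 30 min before formaldehyde fixation, imaged by high-content fluorescence; bidirectional fit versus DMSO.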

[3] = APR_HepG2_MitoticArrest_72hr: Apredica 72-hour HepG2 Assay for Mitotic Arrest (AID 2282918); details: high-content imaging, actives raise or lower the signal
Outline: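 HepG2, 72 hr exposure, 0.39–200 uM in duplicate, 0.5% v/v DMSO final. Formaldehyde-fixed, Triton-permeabilized, anti-phospho-histone H3/FITC plus Hoechst. ArrayScan imaging at 20x; curves fit bidirectionally against DMSO baseline.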

[4] = APR_HepG2_MicrotubuleCSK_72hr: Apredica 72-hour HepG2 Assay for Microtubule CSK Stabilty (AID 2282919); details: HepG2 microtubule cytoskeleton, high-content imaging, actives raise or lower the signal
Outline: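 HepG2, 72 hr cmpd exposure, 0.39–200 uM (10 pts, duplicate), 0.5% DMSO. 3.7% formaldehyde fix, 0.5% Triton perm, anti-alpha-tubulin/Cy5 plus Hoechst. HCS fluorescence intensity; bidirectional fit vs DMSO baseline; taxol as positive control.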

[5] = APR_HepG2_P-H2AX_24hr: Apredica 24-hour HepG2 Assay for H2AX Phosphorylation (AID 2282920); details: high-content imaging, actives raise or lower the signal
Outline: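 HCS fluorescence imaging of phospho-H2A.x immunostain (with Hoechst 33342 nuclear counterstain) in HepG2 after 24 hr compound exposure; 10 concentrations, 0.39–200 uM, duplicate wells, 0.5% v/v DMSO. Gain or loss of signal fitted relative to DMSO baseline.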

[6] = APR_HepG2_StressKinase_72hr: Apredica 72-hour HepG2 Assay for Stress Kinase (AID 2282921); details: HepG2 stress kinase (phospho-c-Jun) imaging, actives raise or lower the signal
Outline: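 After a 72 h compound treatment spanning 0.39 to 200 uM, formaldehyde-fixed cells are labelled for phosphorylated c-Jun and nuclei, imaged by automated fluorescence microscopy, and activity is fitted in both directions relative to DMSO controls.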

[7] = APR_HepG2_p53Act_72hr: Apredica 72-hour HepG2 Assay for p53 Activation (AID 2282923); details: high-content imaging, actives raise or lower the signal;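 also: average cellular p53 protein immunofluorescence intensity in HepG2 cells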
Outline: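 Imaging-based endpoint: after 72 hr compound exposure (up to 200 uM, 0.5% DMSO), fixed and permeabilized monolayers were labelled with anti-p53 antibody and imaged; signal change in either direction was fitted relative to DMSO controls.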

[8] = APR_HepG2_MitoMass_72hr: Apredica 72-hour HepG2 Assay for Mitochondrial Mass (AID 2282924); details: high-content imaging, actives raise or lower the signal;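 also: MitoTracker Red CMXRos stain intensity per cell imaged as mitochondrial mass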
Outline: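 Read-out: MitoTracker Red fluorescence intensity from automated imaging (20x, six fields per well) in human HepG2 liver cells. Dosing ran 72 hr, 0.39–200 uM, 0.5% DMSO; bidirectional curve fitting versus DMSO baseline.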

[9] = APR_HepG2_NuclearSize_72hr: Apredica 72-hour HepG2 Assay for Nuclear Size (AID 2282925); details: high-content imaging, actives raise or lower the signal
Outline: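 Read-out: nuclear diameter from Hoechst 33342 images (ArrayScan, 20x, six fields/well), via cell-cycle image analysis. HepG2 were dosed 0.39–200 uM for 72 hr in 0.5% DMSO. Bidirectional fit relative to DMSO.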

[10] = ATG_CRE_CIS: Attagene CIS-FACTORIAL HepG2 Assay for human cAMP Responsive Element (CRE) binding protein 3 (AID 2282926); details: HepG2 CRE cis-reporter, Attagene multiplexed mRNA; actives raise or lower the signal
Outline: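 Readout: fluorescently labelled reporter transcripts resolved by capillary electrophoresis after RT-PCR, taken 24 h post-dosing in transfected HepG2. Endogenous transcription factor activity drives each cis-element reporter; gain or loss of signal fitted relative to DMSO control.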

[11] = molecular target: CCAAT/enhancer-binding protein beta (Homo sapiens) (UniProt P17676); experiment: ATG_C_EBP_CIS: Attagene CIS-FACTORIAL HepG2 Assay for human CCAAT/Enhancer Binding Protein (C/EBP) beta (AID 2282927); details: HepG2 Attagene cis-factorial transcription factor reporter; actives raise or lower the signal
Outline: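 HepG2, transient MRTU transfection, 24 h treatment. RT-PCR plus CE fluorescence; DMSO negative control, bidirectional fit.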

[12] = ATG_CMV_CIS: Attagene CIS-FACTORIAL HepG2 Assay for human CMV (Internal Marker) (AID 2282928); details: HepG2 CMV promoter reporter, transcription factor profiling; actives raise or lower the signal;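 also: endpoint acts as a background internal control marker rather than a target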
Outline: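 Bidirectional fits against DMSO are applied to reporter mRNA, read by RT-PCR with capillary electrophoresis, from HepG2 cells exposed 24 h. The endpoint serves as an internal CMV background marker within the cis-factorial reporter panel.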

[13] = ATG_DR4_LXR_CIS: Attagene CIS-FACTORIAL HepG2 Assay for human Liver X Receptor (LXR), DR4 submotif (AID 2282929); details: HepG2 Attagene DR4 cis-reporter, mRNA transcription; actives raise or lower the signal
Outline: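 The endpoint is DR4-element-driven reporter transcripts after 24 h chemical exposure of transfected HepG2 cells. These were measured via RT-PCR and capillary electrophoresis, and gain or loss of signal was fitted relative to DMSO controls.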

[14] = molecular target: Aryl hydrocarbon receptor (Homo sapiens) (UniProt P35869); experiment: ATG_Ahr_CIS: Attagene CIS-FACTORIAL HepG2 Assay for human Aryl Hydrocarbon Receptor (Ahr) (AID 2282930); details: HepG2 AhR cis-factorial reporter transcription; actives raise or lower the signal
Outline: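 Endogenous factor activity is tracked through cis-promoter reporter units transfected into HepG2 cells. Transcript levels at 24 h are read by fluorescent RT-PCR and capillary electrophoresis, with activity in either direction scored relative to DMSO.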

[15] = ATG_AP_1_CIS: Attagene CIS-FACTORIAL HepG2 Assay for human Activator Protein 1 (AP-1) (AID 2282931); details: HepG2 Attagene cis-factorial AP-1 reporter mRNA; actives raise or lower the signal
Outline: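 Readout is reporter transcript level from endogenous transcription factor activity, quantified by RT-PCR with fluorescent primer extension and capillary electrophoresis. Transiently transfected HepG2 cells, 24 h exposure. Curves fitted both directions versus DMSO.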

[16] = ATG_AP_2_CIS: Attagene CIS-FACTORIAL HepG2 Assay for human Activator Protein 2 (AP-2) (AID 2282932); details: HepG2 AP-2 cis-reporter, Attagene transcription factor profiling; actives raise or lower the signal
Outline: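 Liver-derived HepG2 line, cis-reporter system measuring endogenous factors; 24 h dosing; reporter mRNA detected by fluorescent RT-PCR and capillary electrophoresis.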

[17] = ATG_BRE_CIS: Attagene CIS-FACTORIAL HepG2 Assay for human Bone Morphogenetic Protein (BMP) Response Element (BRE) (AID 2282933); details: HepG2 BMP response element reporter, Attagene transcription factor profiling; actives raise or lower the signal
Outline: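 HepG2 cells transiently transfected with multiplexed cis-element reporter units were dosed with chemical for 24 h. Reporter mRNA was measured by RT-PCR with fluorescent labelling, HpaI digestion and capillary electrophoresis; bidirectional fitting relative to DMSO.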

[18] = molecular target: Retinoic acid receptor alpha (Homo sapiens) (UniProt P10276); experiment: ATG_DR5_RAR_CIS: Attagene CIS-FACTORIAL HepG2 Assay for human Retinoic Acid Receptor Alpha (RARE), DR5 submotif (AID 2282934); details: HepG2 Attagene cis-factorial RARE DR5 reporter, mRNA; actives raise or lower the signal;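 as to AC50: reporter responds to endogenous RAR alpha beta and gamma in HepG2 not RARA alone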
Outline: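 After 24 h of chemical exposure, transiently transfected HepG2 cells were lysed for total RNA; the DR5-regulated reporter transcript was quantified via RT-PCR and capillary electrophoresis, with activity fitted bidirectionally against DMSO.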

[19] = APR_HepG2_StressKinase_24hr: Apredica 24-hour HepG2 Assay for Stress Kinase (AID 2282922); details: HepG2 stress kinase (phospho-c-Jun) imaging, actives raise or lower the signal
Outline: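 Read-out: phospho-c-Jun immunofluorescence (Cy3 secondary) quantified by high-content imaging at 20x, nuclei defined by Hoechst 33342. Human HepG2 liver cells dosed 24 hr, 0.39–200 uM, DMSO 0.5% v/v; gain or loss of signal fitted relative to DMSO.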

[20] = molecular target: Transcription factor E2F1 (Homo sapiens) (UniProt Q01094); experiment: ATG_E2F_CIS: Attagene CIS-FACTORIAL HepG2 Assay for human E2F Transcription Factor 1 (AID 2282935); details: HepG2 Attagene cis-reporter, E2F reporter RNA transcripts; actives raise or lower the signal
Outline: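 Liver-derived HepG2 cells expressing transfected promoter-driven reporter units received test chemical for 24 hours. Signal gains or losses were fitted bidirectionally against DMSO.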

Measured: AC50

Sequence of Transcription factor E2F1 (Homo sapiens) (Q01094 whole entry, looked up): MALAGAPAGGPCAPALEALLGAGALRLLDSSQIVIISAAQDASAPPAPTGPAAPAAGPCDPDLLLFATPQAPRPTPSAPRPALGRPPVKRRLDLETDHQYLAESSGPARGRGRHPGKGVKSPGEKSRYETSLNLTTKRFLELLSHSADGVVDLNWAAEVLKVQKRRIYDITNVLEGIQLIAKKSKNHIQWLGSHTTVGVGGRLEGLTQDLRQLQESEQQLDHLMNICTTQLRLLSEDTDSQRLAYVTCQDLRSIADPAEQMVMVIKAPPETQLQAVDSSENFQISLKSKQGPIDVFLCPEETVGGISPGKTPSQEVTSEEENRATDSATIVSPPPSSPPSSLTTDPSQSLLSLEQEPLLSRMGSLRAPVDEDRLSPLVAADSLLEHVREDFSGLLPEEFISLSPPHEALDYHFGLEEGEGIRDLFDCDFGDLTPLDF
Sequence of Aryl hydrocarbon receptor (Homo sapiens) (P35869 whole entry, looked up): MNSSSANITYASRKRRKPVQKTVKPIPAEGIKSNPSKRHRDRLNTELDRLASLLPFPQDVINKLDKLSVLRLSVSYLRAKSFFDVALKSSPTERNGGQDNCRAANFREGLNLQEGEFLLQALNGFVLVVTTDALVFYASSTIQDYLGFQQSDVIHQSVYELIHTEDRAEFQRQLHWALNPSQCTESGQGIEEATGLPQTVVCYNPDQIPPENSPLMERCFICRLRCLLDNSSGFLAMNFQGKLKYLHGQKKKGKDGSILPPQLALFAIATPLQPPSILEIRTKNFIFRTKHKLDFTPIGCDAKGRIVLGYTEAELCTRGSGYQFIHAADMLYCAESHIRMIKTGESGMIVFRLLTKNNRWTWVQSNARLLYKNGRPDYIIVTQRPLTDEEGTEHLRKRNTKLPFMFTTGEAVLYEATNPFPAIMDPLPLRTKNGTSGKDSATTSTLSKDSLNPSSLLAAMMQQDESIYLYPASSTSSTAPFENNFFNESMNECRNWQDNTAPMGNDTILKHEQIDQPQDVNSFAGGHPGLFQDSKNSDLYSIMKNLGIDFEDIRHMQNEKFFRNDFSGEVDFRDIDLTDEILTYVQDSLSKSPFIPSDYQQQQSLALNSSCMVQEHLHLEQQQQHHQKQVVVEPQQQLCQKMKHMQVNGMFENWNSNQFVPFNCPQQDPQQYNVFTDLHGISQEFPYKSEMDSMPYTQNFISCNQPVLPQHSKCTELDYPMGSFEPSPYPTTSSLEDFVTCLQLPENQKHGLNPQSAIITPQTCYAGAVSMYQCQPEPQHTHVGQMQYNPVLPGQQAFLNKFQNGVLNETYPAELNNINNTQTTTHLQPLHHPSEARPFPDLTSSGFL
Sequence of Retinoic acid receptor alpha (Homo sapiens) (P10276 whole entry, looked up): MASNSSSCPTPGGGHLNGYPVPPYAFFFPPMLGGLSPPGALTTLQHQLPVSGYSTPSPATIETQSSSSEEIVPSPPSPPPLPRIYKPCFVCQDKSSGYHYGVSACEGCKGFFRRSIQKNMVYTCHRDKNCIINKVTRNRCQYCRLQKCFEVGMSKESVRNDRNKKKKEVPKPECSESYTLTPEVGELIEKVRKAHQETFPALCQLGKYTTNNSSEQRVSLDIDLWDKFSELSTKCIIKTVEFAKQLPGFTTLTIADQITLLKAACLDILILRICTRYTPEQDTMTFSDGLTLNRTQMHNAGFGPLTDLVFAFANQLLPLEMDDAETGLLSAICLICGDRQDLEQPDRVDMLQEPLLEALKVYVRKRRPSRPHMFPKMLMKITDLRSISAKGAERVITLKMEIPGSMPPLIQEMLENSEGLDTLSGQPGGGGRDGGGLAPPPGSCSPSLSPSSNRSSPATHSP
Sequence of CCAAT/enhancer-binding protein beta (Homo sapiens) (P17676 whole entry, looked up): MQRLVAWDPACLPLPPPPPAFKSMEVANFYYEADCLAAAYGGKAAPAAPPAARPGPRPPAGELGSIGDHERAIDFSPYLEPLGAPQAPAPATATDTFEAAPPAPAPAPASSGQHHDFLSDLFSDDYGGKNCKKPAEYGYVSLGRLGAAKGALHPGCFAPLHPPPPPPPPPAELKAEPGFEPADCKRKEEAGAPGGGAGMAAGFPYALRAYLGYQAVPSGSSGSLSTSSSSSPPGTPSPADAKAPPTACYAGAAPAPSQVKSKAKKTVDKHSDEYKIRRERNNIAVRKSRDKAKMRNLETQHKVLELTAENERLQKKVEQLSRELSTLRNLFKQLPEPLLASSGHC

CC(C)(c1ccccc1)c1ccc(O)cc1
inactive: [2] | [3] | [4] | [5] | [6] | [7] | [8] | [9] | [10] | [11] | [12] | [14] | [16] | [17] | [18]
active: [1] 97 µM | [10] 33.4 µM and 38.9 µM | [11] 46.6 µM | [12] 23.8 µM and 38.4 µM and 43 µM | [13] 40.4 µM [middle of 4 runs] | [15] 45.8 µM [middle of 4 runs] | [16] 33.4 µM | [17] 33.4 µM | [18] 1.8 µM and 11.7 µM

CO/C=C(/C(=O)OC)c1ccccc1COc1cccc(C(F)(F)F)n1
active: [1] 20.5 µM | [3] 29.1 µM | [7] 26.9 µM | [8] 0.638 µM | [13] 7.46 µM | [17] 20.2 µM
inactive: [2] | [4] | [5] | [6] | [9] | [10] | [11] | [12] | [14] | [15] | [16] | [18]

C1CC2OC2CC1C1CO1 (centres undefined)
inactive: [1] | [2] | [3] | [4] | [5] | [6] | [19] | [7] | [8] | [9] | [10] | [11] | [12] | [13] | [15] | [16] | [17] | [18] | [20]
active: [14] 81.5 µM

Cc1cccc([N+](=O)[O-])c1
inactive: [1] | [2] | [3] | [4] | [5] | [6] | [19] | [7] | [8] | [9] | [10] | [11] | [12] | [13] | [14] | [15] | [16] | [17] | [18] | [20]

CCSC(=O)N(CC)C1CCCCC1
inactive: [1] | [2] | [3] | [4] | [5] | [6] | [19] | [8] | [9] | [10] | [11] | [12] | [13] | [14] | [15] | [16] | [17]

O=S(=O)(O)C(F)(F)C(F)(F)C(F)(F)C(F)(F)F
inactive: [1] | [2] | [3] | [4] | [5] | [6] | [19] | [7] | [8] | [9] | [10] | [11] | [12] | [13] | [14] | [16] | [17] | [18] | [20]
active: [14] 110 µM

C=CC(N)=O
inactive: [1] | [2] | [3] | [4] | [5] | [6] | [7] | [8] | [9] | [10] | [11] | [12] | [14] | [15] | [16] | [17] | [18]
active: [13] 47.6 µM

CC(C)(O)C(=O)Nc1ccc([N+](=O)[O-])c(C(F)(F)F)c1
inactive: [1] | [3] | [4] | [5] | [6] | [19] | [7] | [10] | [11] | [12] | [13] | [14] | [16] | [17] | [18] | [20]
active: [2] 0.889 µM | [8] 0.652 µM | [9] 0.522 µM | [10] 51 µM | [11] 57.1 µM | [17] 77 µM and 121 µM

CC1=C2C[C@H]3[C@@H](CC=C4C[C@@H](O)CC[C@@]43C)[C@@H]2CC[C@]12O[C@@H]1C[C@H](C)CN[C@H]1[C@H]2C
inactive: [2] | [4] | [6] | [19] | [7] | [9] | [10] | [12] | [14] | [16] | [18]
active: [1] 50 µM | [3] 16.5 µM | [5] 33.4 µM | [8] 41.2 µM | [11] 13.9 µM | [13] 13.3 µM | [17] 13.3 µM

C[C@]12CCC(=O)C=C1CC[C@@H]1[C@@H]2CC[C@]2(C)C(=O)CC[C@@H]12
inactive: [1] | [2] | [3] | [4] | [5] | [6] | [7] | [8] | [9] | [10] | [11] | [12] | [13] | [14] | [15] | [16] | [17] | [18]
active: [13] 161 µM and 167 µM | [14] 49.8 µM | [16] 45.1 µM | [18] 36.7 µM and 27.5 µM
